Data reported in PubChem BioAssay (NCI).
This is part of a sample that, as a whole, favours compounds with a hit. Of some 79,000 tested, about 15% had one in any assay. A number with no mark means an inactive call. Activity calls are given as the source filed them. No stated cut-off is given here; in the data, active means growth inhibition above about 70%; inactive means the rest.

Columns and labels:
[1] = NCI Yeast Anticancer Drug Screen. Data for the rad50 strain (AID 155);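 further: 0% = growth of vehicle-only cultures of the same strain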; settings: S. cerevisiae rad50 strain growth inhibition; at 50.0 µM; stronger effect = higher value
Method in brief: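 A DNA repair-deficient yeast mutant serves as the test organism; compound-induced growth inhibition is calculated against vehicle-treated cells.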

[2] = NCI Yeast Anticancer Drug Screen. Data for the mec2-1 strain (AID 157); settings: S. cerevisiae mec2-1 strain, at 50.0 µM, stronger effect = higher value
Method in brief: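 Strain: mec2-1 (DNA repair/cell cycle alteration). Compound exposure, then growth measured; inhibition expressed relative to vehicle.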

[3] = NCI Yeast Anticancer Drug Screen. Data for the sgs1 mgt1 strain (AID 161);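 further: 0% = growth of cultures given vehicle only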; settings: S. cerevisiae sgs1 mgt1 strain, at 50.0 µM, stronger effect = higher value
Method in brief: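 Inhibition of yeast growth, normalised to vehicle-treated controls, is reported for a strain bearing genetic alterations in DNA damage repair.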

[4] = NCI Yeast Anticancer Drug Screen. Data for the cln2 rad14 strain (AID 165);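 further: 0% = growth equal to vehicle treated cultures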; settings: S. cerevisiae cln2 rad14 strain, at 50.0 µM, stronger effect = higher value
Method in brief: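 Compounds are applied to the cln2 rad14 yeast strain, and growth is then compared with that of vehicle-treated cultures to give inhibition.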

[5] = NCI Yeast Anticancer Drug Screen. Data for the bub3 strain (AID 167); settings: S. cerevisiae bub3 mutant strain, at 50.0 µM, stronger effect = higher value
Method in brief: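 Inhibition values come from growth of compound-treated mutant yeast normalised to vehicle-treated controls.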

[6] = NCI Yeast Anticancer Drug Screen. Data for the mlh1 rad18 strain (AID 175); settings: S. cerevisiae mlh1 rad18 strain growth inhibition; at 50.0 µM; stronger effect = higher value
Method in brief: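 Read-out is yeast growth inhibition, calculated against vehicle-only controls. The compound was applied to a strain engineered with DNA damage repair alterations.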

Row | Compound | growth inhibition [1] | growth inhibition [2] | growth inhibition [3] | growth inhibition [4] | growth inhibition [5] | growth inhibition [6]
1 | CCC(=O)OCCN(C(=O)CC)c1ccccc1 | 35.6% | 5.75% | 22.2% | -2.5% | -0.05% | 31.4%
2 | CCN(CC)CC1CCCCN1CC(=O)N1c2ccccc2NC(=O)c2ccccc21 (stereo not drawn) | -6.85% | -3.25% | 5.25% | -6.1% | -1.9% | 5.95%
3 | CCOC(CN(N=O)c1ccccc1C(C)C)OCC | -3.95% | 8.9% | 7% | -21.9% | 3.55% | -4.25%
4 | Clc1nc(Sc2ccc(Br)cc2)c(Cl)c(Sc2ccc(Br)cc2)n1 | -18.9% | -2.3% | 8.05% | -0.8% | 1.5% | -17.6%
5 | CC(C)C1C(O)C23CCC4C(C)(CO)CCCC4(C)C2CC13 (stereo not drawn) | -7.15% | -6.85% | -22.6% | -15.4% | -24.1% | -8.75%
6 | O=C(/C(=N/O)c1ccc(Cl)cc1)c1ccccc1 | 99.5% (active) | 99.5% (active) | 99.4% (active) | 99% (active) | 99.3% (active) | 99.6% (active)
7 | COC1CCC(C2=NC3CCCCC3SC2)CC1 (stereo not drawn) | 13.6% | 18.8% | 21.5% | -10.6% | 54.8% | 31.7%
8 | CCCCCCCCCCCCNC | 38.2% | 30.4% | 61.9% | 30.6% | 62.6% | 44.9%
9 | CSc1cccc(N=C(C#N)C2=C(O)c3ccccc3C2=O)c1 | 21.1% | 1.85% | 9.65% | 38.6% | 21.5% | 24.4%
10 | CC1(C)OC(C)(C)c2c1nnc(-c1cccc([N+](=O)[O-])c1)[n+]2[O-] | -19.5% | -26.2% | 18.6% | 1.3% | 11.6% | -3.55%
11 | COc1cc2c(cc1OC)CN1CCc3ccccc3CC1C2 (stereo not drawn) | 15.3% | -73.3% | -16.8% | -5.1% | -33.5% | -33.7%
12 | CCOC(=O)C(=CNc1ccc2c(c1)OCO2)C(=O)OCC | 4.95% | -11.2% | 28.2% | 4.65% | 49.4% | 14.8%
13 | N#CCC(c1ccccc1)(c1ccccc1)c1ccccc1 | 46.4% | 34.8% | 45.9% | 37.1% | 52.4% | 39.6%
14 | COc1ccc(C(C)OC)cc1OC (stereo not drawn) | -15% | -22.2% | 15.6% | -16.6% | 8.7% | -8.75%
15 | CCCCCCCOc1ccc(C2=C(c3ccccc3)C(=O)C(c3ccccc3)=C2c2ccccc2)cc1 | 22.4% | 3.3% | 8.3% | 15.9% | 3.95% | 2.4%
16 | NC(=O)C[n+]1cccc(C(=O)Nc2ccccc2)c1 | 17.4% | 4.45% | 7.25% | -43.2% | 23.2% | 10.7%
17 | O=C(O)C1c2ccccc2-c2ccccc21 | 52.4% | 31.6% | 41.5% | -37.7% | 37.6% | 39%
18 | O=C1OC(c2cccc(Cl)c2)=N/C1=C\c1ccc(Cl)cc1 | 20.4% | 16.6% | 16.6% | 11.2% | 7.5% | 0.6%
19 | Cc1cc(C(N)=O)c(C(N)=O)c(Cl)n1 | 2.35% | -7.35% | -3.2% | -0.2% | 9.05% | -10.7%
20 | CC(C)(C)[N]=[V]([Cl])([Cl])[Cl] | 3.65% | -0.65% | -7.3% | -6.35% | -10.6% | -10.1%
21 | O=C1c2ccccc2-c2nc3cc4ccccc4cc3nc21 | 20.1% | 15.6% | 22.5% | 5.85% | 11.4% | 74% (active)
22 | CC1(C)C(=NNc2ccccc2)C(C)(C)C1=NNc1ccccc1 | 14.8% | 63% | 15.5% | 79.9% (active) | 96.2% (active) | 33%

Row | Compound | growth inhibition [1] | growth inhibition [2] | growth inhibition [3] | growth inhibition [4] | growth inhibition [5] | growth inhibition [6]
23 | CN1C(C(=O)Nc2nccs2)=C(O)c2ccccc2S1(=O)=O | 2.15% | 7.35% | 19.9% | -11.2% | 7.05% | 21.6%
24 | Fc1ccc(-c2nc3ccccc3[nH]2)cc1 | -9.6% | 23.9% | -1.2% | -8.4% | -4.4% | -7.05%
25 | Cc1cc[n+](CC(=O)CC(O)(C(F)(F)F)C(F)(F)F)cc1 | -9% | 5.7% | 15.2% | -4.1% | -6.95% | -1.6%
26 | COC12COC(=O)C1C(c1ccc3c(c1)OCO3)c1cc3c(cc1O2)OCO3 (stereo not drawn) | 21.8% | -0.6% | 11.5% | 8.95% | 17.4% | -4.7%
27 | O=C(O)c1ccc(OC2CCCCC2)cc1 | 6.85% | 12.1% | 42.1% | 18.6% | 11.4% | 30.9%
28 | N#C[C@H](c1nc2ccccc2s1)c1nc2ccccc2nc1Cl | 4.95% | 6.85% | 22.4% | 1.45% | 5.15% | 5.25%
29 | CN(C)C(=O)C1C2C=CC(CCC2)C1C(=O)N(C)C (stereo not drawn) | 13.1% | 15.6% | 15.8% | 13.7% | 15.7% | 14.1%
30 | Cc1ccc(O)c2occ(C)c12 | 17.7% | 12.1% | 10.5% | 36.9% | -2.8% | 39.5%
31 | CC(=O)O/C(C)=C/C(C)C | 2.65% | -5.35% | 9% | -3.15% | 2.1% | -8.95%
32 | Cc1cc(=O)oc2c(-c3ccccc3)nnc(Cl)c12 | 21.4% | 15% | 16.2% | 13.9% | 18.1% | 40.5%
33 | CC1CC/C(=N\O)CCCCC(=O)O1 (stereo not drawn) | -3.45% | -0.35% | 2.15% | -33.4% | 2.9% | 0.85%
34 | c1ccc(N2CCSCC2)cc1 | 2.95% | -5.45% | -21.9% | -6.25% | 0.3% | -7.15%
35 | c1ccc(CC2NCCc3c2[nH]c2ccccc32)cc1 (stereo not drawn) | -14.2% | 2.9% | -5.05% | -6.2% | -11.9% | 1.5%
36 | COC(=O)CC(CC(=O)OC)N1CC=CC1 | -12.9% | 10.5% | -5.95% | -15.1% | 5.35% | 31.6%
37 | ClC(Cl)(Cl)C(=NNc1ccccc1)C(Cl)(Cl)Cl | -0.1% | 16.4% | 30.4% | 50.5% | 30.6% | 69.5%
38 | CCn1c2ccccc2c2cc(N=Nc3cc(N)ccc3N(C)C)ccc21 | -3.35% | -7.85% | -9.1% | -22.3% | -5.05% | -4.6%
39 | CC1(n2nc(-c3ccccc3)n(-c3ccccc3)c2=O)CSC1 | -8.4% | -22.9% | -31.1% | -15.9% | -15.8% | -7.1%
40 | NC1CCCCCC1 | 2.95% | -7.25% | 0.8% | 3.25% | 8.45% | -2.4%
41 | N#CC(=Nc1cc(Cl)cc(Cl)c1)C1=C(O)c2ccccc2C1=O | 5.75% | 0.6% | 30.1% | 14.1% | 35.9% | 11%
42 | CC(=O)Nc1ccc(C(N)=S)cc1 | 11.8% | 7.5% | 3.25% | 5.4% | 10.5% | 4.1%
43 | CC(Oc1ccccc1)C(=O)Nc1ccc(F)cc1 (stereo not drawn) | -1% | 9.5% | 17.8% | -11.1% | 35.9% | 17.6%
